21 molecules from PubChem BioAssay (EPA / NIEHS) can be followed below.

Values joined by “and” are separate entries in the source; they are usually repeats but may differ in a detail not shown here. Equal entries are not always repeated. Records with an inconclusive call do not appear. Some compounds were tested as several samples or in several runs, with calls that do not always agree. Active and inactive are the calls of the source. The calls were made as follows: active = hit-call score of the fitted dose curve at least 0.9, where 1 is the maximum; inconclusive = response in the unintended direction; inactive = score below 0.9.

The target of one assay is Retinoic acid receptor RXR-alpha (Homo sapiens) (UniProt P19793). The assay is described as follows: OT_NURR1_NURR1RXRa_0480: Odyssey Thera (OT) 8-hour HEK293T Protein Complementation Assay for Nurr1/retinoid X receptor (RXR) (AID 2283385). Put shortly: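 8 h compound exposure, HEK293T; Nurr1/RXRα fragment complementation; fluorescence intensity; positive fitting direction vs DMSO baseline.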
Chain of Retinoic acid receptor RXR-alpha (Homo sapiens) (P19793 whole entry, looked up, the tested form may be a part): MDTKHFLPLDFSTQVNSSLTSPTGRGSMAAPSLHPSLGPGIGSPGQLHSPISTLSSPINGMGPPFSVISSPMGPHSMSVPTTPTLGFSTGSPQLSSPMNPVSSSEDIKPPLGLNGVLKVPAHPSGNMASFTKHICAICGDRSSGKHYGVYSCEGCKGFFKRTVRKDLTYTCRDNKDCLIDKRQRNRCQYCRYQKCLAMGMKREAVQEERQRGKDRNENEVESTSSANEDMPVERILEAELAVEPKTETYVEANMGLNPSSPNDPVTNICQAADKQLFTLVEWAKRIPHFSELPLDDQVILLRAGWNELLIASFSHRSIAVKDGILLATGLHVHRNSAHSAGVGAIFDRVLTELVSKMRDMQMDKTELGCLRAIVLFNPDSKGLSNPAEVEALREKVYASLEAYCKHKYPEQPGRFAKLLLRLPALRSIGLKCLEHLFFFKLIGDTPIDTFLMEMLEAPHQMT
Consider `CC(C)NCC(O)c1ccc(O)c(O)c1` (centres undefined), for which the AC50 – broadly, the concentration giving half of the maximal activity seen – was 30 nM (active).

Take `CCN(CC)CCOc1ccc(C(=C(Cl)c2ccccc2)c2ccccc2)cc1`: the half-maximal activity concentration (AC50) is 9550 nM (active). On to `CC(COCC(C)OC(=O)c1ccccc1)OC(=O)c1ccccc1` (centres undefined), for which the call was inactive. Same read-out and setting: then `CCCCC(CC)COP(=O)(OCC(CC)CCCC)OCC(CC)CCCC` (centres undefined), with “inactive”; and `CCC(C)N(C)C(=O)c1cc2ccccc2c(-c2ccccc2Cl)n1` (centres undefined), with “inactive”.

For the molecule `COC(=O)[C@H]1[C@H]2C[C@@H]3c4[nH]c5cc(OC)ccc5c4CCN3C[C@H]2C[C@@H](OC(=O)c2cc(OC)c(OC)c(OC)c2)[C@@H]1OC`, the AC50 is 16.6 µM (active) and 22.4 µM (active).

As to `CO[C@@H]1COCC[C@@H]1N[C@@H]1CC[C@@](C(=O)N2CCc3ncc(C(F)(F)F)cc3C2)(C(C)C)C1`, the call was inactive.

With `CCOCCOCCO`, the call was inactive. For the molecule `CCc1nc(N)nc(N)c1-c1ccc(Cl)cc1`, the outcome was inactive. The same measure, in the same setting: then `O=C1OC(c2ccc(O)cc2)(c2ccc(O)cc2)c2ccccc21`, with “inactive”.

Another assay has the same target. The assay is described as follows: OT_NURR1_NURR1RXRa_1440: Odyssey Thera (OT) 24-hour HEK293T Protein Complementation Assay for Nurr1/retinoid X receptor (RXR) (AID 2283386). Summed up: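 Interaction of Nurr1 with RXRα brings fused reporter fragments together in human HEK293T cells, restoring a functional reporter. Fluorescence intensity is measured 24 h after chemical treatment, and values are analysed in the positive direction against DMSO.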
For the molecule `Cc1c(C)c2c(c(C)c1O)CCC(C)(COc1ccc(CC3SC(=O)NC3=O)cc1)O2` (centres undefined), the call was inactive. With `CC(C)NCC(O)c1ccc(O)c(O)c1` (centres undefined), the half-maximal activity concentration (AC50) is 35.5 nM (active) and 30 nM (active). As to `CN(C)C(=O)NC1(c2ccccc2)CCN(CCC[C@]2(c3ccc(Cl)c(Cl)c3)CCCN(C(=O)c3ccccc3)C2)CC1`, the outcome was inactive. The same measure, in the same setting: next, `C/C=C/C=C/C(=O)O`: “inactive”; `CN(C)C(=O)NC1(c2ccccc2)CCN(CC[C@@]2(c3ccc(F)c(F)c3)CN(C(=O)c3ccccc3)CCO2)CC1`: “inactive”. Take `S=c1[nH]c2ccccc2s1`: the molecule was called inactive. As to `CCCCC(CC)COP(=O)(OCC(CC)CCCC)OCC(CC)CCCC` (centres undefined), the AC50 was 76.1 µM (active) and the molecule was called inactive.

As to `CCC(C)N(C)C(=O)c1cc2ccccc2c(-c2ccccc2Cl)n1` (centres undefined), the molecule was classed as inactive. On the same count and under the same terms, then `Cn1cnc2c1c(=O)[nH]c(=O)n2C`, with “inactive”. In the case of `COC(=O)[C@H]1[C@H]2C[C@@H]3c4[nH]c5cc(OC)ccc5c4CCN3C[C@H]2C[C@@H](OC(=O)c2cc(OC)c(OC)c(OC)c2)[C@@H]1OC`, the concentration at half-maximal activity (AC50) is 16.5 µM (active) and 25.1 µM (active).

For `CCCCCCCCCCCCCCOS(=O)(=O)O`, the molecule was classed as inactive. For the molecule `CCOCCOCCO`, the molecule was called inactive. Turning to `CCc1nc(N)nc(N)c1-c1ccc(Cl)cc1`, the result was inactive. For `NC(=Nc1ccccc1)Nc1ccccc1`, the half-maximal activity concentration (AC50) is 11.6 µM (active). Take `CCCCCCC(CCCCCCCCCCC(=O)OCC(COC(C)=O)OC(C)=O)OC(C)=O` (centres undefined): the molecule was called inactive. For `O=C(NS(=O)(=O)/C=C/c1cccs1)c1ccc(F)cc1Br`, the AC50 is 17.3 µM (active).

Regarding `CSc1ccc(Oc2ccc(S(N)(=O)=O)cc2CN(C)C)cc1C`, the concentration at half-maximal activity (AC50) was 57.5 µM (active) and 19 µM (active).

As to `O=C1OC(c2ccc(O)cc2)(c2ccc(O)cc2)c2ccccc21`, the call was inactive.
